Arbovirus inh: antivirals against arbovirus infection, primary screen, cell-based, full library, 10K replicate subset; AID 1251, 2008; 200,000 tested, 0.37% active; inhibition, % at 10 µM; arbovirus infection cell-based antiviral screen; in the data active = inhibition above about 30%
Lmaj promast: Leishmania major promastigote growth inhibition, primary screen; Leishmania major promastigotes, resazurin fluorescence viability; inhibition, % at 10 µM; 200,000 tested, 9% active; AID 1063, 2008; in the data active = inhibition above about 50%;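 note: promastigotes grown with compound for 44 hours at 28 °C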
WT yeast gro inh: growth inhibition of WT strain, primary screen, mitochondrial fusion inhibitor project, WT and mutant strains, chemical genetic. mitochondrial fusion phenotypic screen. inhibition, % at 10 µM. 190,000 tested, 2.1% active. AID 1362, 2008; in the data active = inhibition above about 58%; tested in S. cerevisiae
CHOP inhibitor: inhibitors of CHOP promoter induction, primary screen, cell-based, unfolded protein response, luciferase reporter; 220,000 tested, 3.8% active; AID 2732, 2010; CHO-K1 CHOP-promoter luciferase, tunicamycin-induced, 15-18 h; inhibition, % at 10 µM;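 active = compounds that reduced the stress-induced luciferase reporter signal by more than about 70% of percent inhibition, limit read from the data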
Large screens that a line does not name were inactive. Shown are actives, neighbours in structure and some others; about 12% of the full set was active somewhere.

O=C(c1ccc(Cl)cc1)N1CCN(c2ccc(F)cc2)CC1	WT yeast gro inh 71
CCOC(=O)C1CCCN(c2c(C(=O)c3ccccc3)cnc3ccccc23)C1 (configuration not stated)	Lmaj promast 51, WT yeast gro inh 59
O=C(COC(=O)C1CCN(S(=O)(=O)c2ccc3c(c2)OCCO3)CC1)Nc1cccc2ccccc12	none
CC(=O)Oc1ccc2c(=O)c(/C=N/c3cc(=O)[nH]c(=S)[nH]3)coc2c1	none (no result: Arbovirus inh, Lmaj promast, WT yeast gro inh)
CCCSc1ccc2nc(-c3ccccc3)cn2c1	WT yeast gro inh 70, CHOP inhibitor 86
O=C(COc1ccc(S(=O)(=O)NC2CCCCC2)cc1)NCCC1=CCCCC1	Lmaj promast 59
O=C(COc1ccccc1)N/N=C/c1ccc([N+](=O)[O-])o1	Lmaj promast 100.3
COc1ccccc1N(C)S(=O)(=O)c1ccc(C(=O)OCC(=O)N2CCCCCC2)cc1	Lmaj promast 100
O=C(C1CCN(Cc2ccc(Cl)cc2)CC1)N1CCN(C(c2ccccc2)c2ccccc2)CC1	Lmaj promast 87.5
COc1cccc(C2=NOC(C(=O)Nc3cc(C)on3)C2)c1OC (configuration not stated)	none (no result: Arbovirus inh, Lmaj promast, WT yeast gro inh)
Cc1ccc(Nc2nc(OC(C(F)(F)F)C(F)(F)F)nc(N3CCOCC3)n2)cc1	none
O=C(COC(=O)c1cc(S(=O)(=O)NCc2ccccc2)ccc1O)c1cc2ccccc2o1	none (no result: Arbovirus inh, Lmaj promast, WT yeast gro inh)
CC1Cc2nc(SCC(=O)Nc3nc4ccccc4s3)n(C)c(=O)c2S1 (configuration not stated)	CHOP inhibitor 75
Cc1ccc(-c2cc(C(F)F)nc(NCC3CCCO3)n2)cc1 (configuration not stated)	Lmaj promast 64, CHOP inhibitor 86
O=C1N=c2ccccc2=C1c1sc(NS(=O)(=O)c2ccccc2)nc1O	none
N=C1C(c2nc3ccccc3s2)=C(O)CN1C1CCCCC1	none
CCC(=O)Nc1sc2c(c1C#N)CCCCC2	none
Cc1cccc(OCCCN2C(=O)C(=O)c3cc(C)ccc32)c1	none
O=C1c2ccccc2NC(c2ccc(O)cc2)N1/N=C/c1ccc(O)cc1 (configuration not stated)	Lmaj promast 67
OCCNc1nc2ccccc2nc1NCCO	none (no result: Arbovirus inh, Lmaj promast, WT yeast gro inh)
Cc1nc2scc(-c3ccccc3)c2c(=O)n1N	none
CN1CCN(CCCNC(=O)c2ccc(/C=C3\Sc4ccccc4N(Cc4ccc(F)cc4)C3=O)cc2)CC1	Lmaj promast 100
O=C(COC(=O)c1ccccn1)Nc1cccc(Cl)c1Cl	WT yeast gro inh 97
Cc1nn(-c2ccccc2)c(Cl)c1/C=C1\SC(=S)N(C)C1=O	Lmaj promast 53
Cc1ccn2c(Nc3ccccc3C)c(-c3ccncc3)nc2c1	Lmaj promast 86
CCOc1ccc(-c2nnc3ccc(SCC(=O)Nc4nc5ccccc5s4)nn23)cc1	CHOP inhibitor 70
Cc1cc(C)c(NC(=O)C2CCN(c3cnccn3)CC2)c(C)c1	none
O=C(CNc1ccccc1)c1ccc([N+](=O)[O-])cc1	none
Cc1csc(NC(=O)CSc2nnc(-c3ccoc3C)n2C(C)c2ccccc2)n1 (configuration not stated)	none (no result: Arbovirus inh, Lmaj promast, WT yeast gro inh)
CCCCc1nc2ccc(S(=O)(=O)O)cc2[nH]1	none (no result: Arbovirus inh, Lmaj promast, WT yeast gro inh)
CN(c1ccccc1)S(=O)(=O)c1ccc(Cl)c(C(=O)Nc2ccc(-c3nc4ccccc4[nH]3)cc2)c1	Lmaj promast 96
O=C(C1=C[C@H](C2CCCCC2)C[C@H](OCc2ccc(CO)cc2)O1)N1CCN(Cc2ccc3c(c2)OCO3)CC1	Lmaj promast 67.9, WT yeast gro inh 69.5
C=CCc1ccccc1OCC(O)CN1CCN(Cc2ccc3c(c2)OCO3)CC1 (configuration not stated)	Lmaj promast 93
COc1ccc(CN(C(C)=O)c2ccccc2C(=O)O)cc1	none (no result: Arbovirus inh, Lmaj promast, WT yeast gro inh)
CC(=O)OC1CCC2(C)C(COc3ccc4ccc(=O)oc4c3)C(C)(O)CCC2C1(C)C (configuration not stated)	Lmaj promast 99
CCOc1ccc(NC(=O)N(CCN(C)C)C(C)c2cccnc2)cc1 (configuration not stated)	none (no result: Arbovirus inh, Lmaj promast, WT yeast gro inh)
O=C(Nc1cccc(Cl)c1)/C(=C\c1cccnc1)NC(=O)c1ccco1	none
CC1C(=O)C(C)(C)C(=O)OC1c1ccccc1 (configuration not stated)	none (no result: Arbovirus inh, Lmaj promast, WT yeast gro inh)
Cc1cccc(-n2cc(-c3ccccc3)c3c(=O)[nH]cnc32)c1	none
O=c1ccc(C(F)(F)F)cn1Cc1cc(=O)n2cc(Br)ccc2n1	none
O=C(N/N=C/c1cc2c(cc1Cl)OCO2)c1ccncc1	none
Cc1cn2c(nc1=O)OC1CC2OC1CO (configuration not stated)	none (no result: Arbovirus inh, Lmaj promast, WT yeast gro inh)
COc1ccc(-c2csc(Nc3ccccc3)n2)cc1	WT yeast gro inh 69
Cc1cc(C)cc(-n2nnnc2SCC(=O)Nc2nc(-c3ccc(F)cc3)cs2)c1	CHOP inhibitor 89
Cc1ccc(CNC(=O)CN(c2cccc([N+](=O)[O-])c2)S(=O)(=O)c2ccccc2)cc1	Lmaj promast 97
NC(=O)C1CCN(C(=O)CCC(=O)c2ccc(Br)cc2)CC1	none
CCN1CCN(CCNC(=O)c2ccc(/C=C3\Sc4ccccc4N(Cc4ccccc4F)C3=O)cc2)CC1	Lmaj promast 100, WT yeast gro inh 77
c1ccc(NCc2cccnc2)cc1	none
COc1cc(CNc2ccc(NC(C)=O)cc2)ccc1OCc1ccccc1C	Lmaj promast 73.4
CCOC(=O)c1cc(-c2ccccc2)n(CC(=O)Nc2ccc(OC)cc2)c1C	Lmaj promast 50.6, CHOP inhibitor 74.8
O=C1NC(O)=NC1(c1ccccc1)c1ccccc1	none (no result: Arbovirus inh, Lmaj promast, WT yeast gro inh)
OCCNc1c2ccccc2nc2ccccc12	Lmaj promast 99.9
O=c1oc(/C=C/c2ccco2)nc2sc3c(c12)CCC3	Arbovirus inh 63
O=C(CN1CCN(S(=O)(=O)c2ccccc2)CC1)Nc1ccccc1C(=O)c1ccccc1	none
COc1cc(CNC2CCCC2)cc(Cl)c1OCc1ccccc1F	Lmaj promast 100, CHOP inhibitor 79
C/C(=N\NC(=O)CCCNc1ccccc1)c1ccncc1	none
COc1ccc(Oc2nc(-c3ccccc3)ncc2S(=O)(=O)c2ccccc2)cc1	CHOP inhibitor 73
O=c1c2ccccc2nc2n1C(CSCc1ccc(Cl)cc1)CS2 (configuration not stated)	Lmaj promast 59
Cc1ccc(C2c3c(C)nn(-c4ccc([N+](=O)[O-])cc4)c3N=C3C(=O)Nc4ccccc4N32)cc1 (configuration not stated)	Lmaj promast 99
Nc1nnc(SCC(=O)NN2C(=O)NC3(CCCCC3)C2=O)s1	Lmaj promast 60
